# Only some compounds are listed: those with a hit (about 7.3% of all), similar ones and a draw of the others.
# KinaseGlo FLuc: counter-screen: inhibitors of Kinase-Glo firefly luciferase | Potency, µM (top dose mostly 38.3 µM), inactives show at the top dose activity change, negative = inhibition, most hits filed as inhibitors | Kinase-Glo luciferase, ATP luminescence, 8 min | AID 1379 | 200,000 compounds, 0.28% hits; note: % is set by controls: 0 for no effect and ±100 for the full control effect; nearly all actives have a fitted effect of over 60% in size
#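 Compounds were added to a substrate mix at pH 7.2 (50 mM imidazole, 10 uM ATP, within the enzyme's linear range), followed by Kinase-Glo detection reagent; luminescence was measured after 8 minutes at ambient temperature.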
# FLuc counter: inhibits or activates purified firefly luciferase, miR-21 counter-screen; Potency, µM (series often up to 57.5 µM), for inactives: at the top dose activity change, negative = inhibition, actives largely listed as inhibitors; purified FLuc, Km substrates, luminescence inhibition; 360,000 compounds, 6.9% hits; AID 588342; P08659;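 note: plate controls were vehicle for no effect and reference inhibitor for full effect; nearly all actives have a fitted effect of over 55% in size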
# Target sequence (P08659 whole entry, looked up): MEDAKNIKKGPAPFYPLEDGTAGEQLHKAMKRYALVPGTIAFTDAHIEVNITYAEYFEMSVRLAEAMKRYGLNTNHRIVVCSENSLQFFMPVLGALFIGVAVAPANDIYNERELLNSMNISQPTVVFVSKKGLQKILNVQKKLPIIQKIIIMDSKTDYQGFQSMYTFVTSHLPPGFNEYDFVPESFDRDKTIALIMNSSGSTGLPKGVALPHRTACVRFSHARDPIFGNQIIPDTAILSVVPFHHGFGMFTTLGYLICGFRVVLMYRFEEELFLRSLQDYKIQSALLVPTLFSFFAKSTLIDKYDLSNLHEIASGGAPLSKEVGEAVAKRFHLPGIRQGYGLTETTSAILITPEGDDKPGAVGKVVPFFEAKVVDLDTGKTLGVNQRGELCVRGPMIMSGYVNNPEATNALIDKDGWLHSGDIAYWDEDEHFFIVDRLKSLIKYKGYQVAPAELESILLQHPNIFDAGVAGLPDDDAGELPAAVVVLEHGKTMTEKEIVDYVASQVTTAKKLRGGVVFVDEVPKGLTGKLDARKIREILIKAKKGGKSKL
#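 Biochemical qHTS of compounds, final roughly 60 µM downward over six points, against 10 nM purified firefly luciferase using Km concentrations of substrates (10 uM D-luciferin, 10 uM ATP) in Tris acetate pH 7.5 buffer; luminescence output.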
# ELG1 genotox: inducers of genotoxicity in HEK293T ELG1-luciferase cells; HEK293T ELG1-luciferase reporter, luminescence, 16 h; Potency, µM (top dose mostly 46 µM), for inactives: top-dose activity change, positive = activation, usual class: activators; 330,000 compounds, 1.3% hits; AID 504466; note: % of control where 0% means no effect; nearly all actives have a fitted effect of over 60% in size
#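 Luminescence read-out: rising ELG1-luciferase signal, reflecting elevated ELG1 protein under genetic stress, flags genotoxic compounds. Cells were treated for 16 hr at 37 °C before ONE-Glo detection.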
# Rab9 prom act: Rab9 promoter activation. Huh7 Rab9 promoter-luciferase reporter, luminescence, 24 h. Potency, µM (titrated, usually from 9.22 µM), for the others: at the top dose activation, negative = inhibition, hits mostly activators. 320,000 compounds, 2.8% hits; note: % of control where 0% means no effect; nearly all actives have a fitted effect of over 60% in size
#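 Cell-based reporter: Huh7 stable for Rab9 promoter-driven luciferase, plated in reduced-serum medium with 10% FBS at 1500 cells/well, compound-treated 24 h at 37 °C, luminescence read after 10 min reagent.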
# SMN2 splice enh: SMN2 splice variant enhancement | 210,000 compounds, 2.8% hits | HEK293 SMN2-luciferase splicing reporter, luminescence, 30-36 h | Potency, µM (doses to about 46.1 µM), for the others: top-dose activity change, positive = activation, usual class: activators; note: % of control where 0% means no effect; nearly all actives have a fitted effect of over 55% in size
#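 qHTS luciferase splicing reporter: luminescence rises when SMN2 exon 7 is included in transfected HEK293 cells. Compound exposure lasted 30-36 h at 37C, with 4.5 mM final sodium butyrate as control, followed by a ONE-Glo read.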
# NPC1 promoter act: NPC1 promoter activation. Huh7 NPC1 promoter luciferase reporter, 24 h. 320,000 compounds, 2.4% hits. Potency, µM (doses to about 9.22 µM), without a hit: at the top dose activation, hits mostly activators. AID 485313; note: % of control where 0% means no effect; nearly all actives have a fitted effect of over 60% in size
#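 Luminescence read-out of NPC1 promoter-driven luciferase in stably transfected Huh7 cells; compounds delivered in DMSO and left 24 h at 37C, 5% CO2, qHTS titration format.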
# * hit, by the source's call; u = inconclusive; x = not tested or not shown; [ ] = remark or other dose. Calls come from the whole dose curve; as a rule, active = well fitted curve in the direction sought with a large enough effect; inconclusive = small, poorly fitted or top-dose-only effect, or another doubt; inactive = no such curve, though single readings can be large; an effect the other way counts as inactive or inconclusive. Potency is the fitted concentration of half-maximal effect.
SMILES,KinaseGlo FLuc,FLuc counter,ELG1 genotox,Rab9 prom act,SMN2 splice enh,NPC1 promoter act
Nn1c(SCC(=O)Nc2ccc3c(c2)OCCO3)nnc(CCC(=O)O)c1=O,x,13µM*,-1%,-3%,x,-4%
Nc1ccc(-c2nc3ccc(N)cc3s2)cc1,x,0.27µM*,u,u,x,u
COCCn1c(C)cc(C(=O)COC(=O)c2cc3c(s2)CCC3)c1C,-4%,11µM*,u,4µM*,-8%,3.5µM*
CCOC(=O)Nc1nnc(-c2ccccc2OC)s1,1%,u,10%,u,u,17%
O=C(O/N=C(\c1ccccc1)c1ccncc1)c1ccccc1F,-3%,-1%,-1%,-3%,3%,-1%
Cc1nnc2ccc(-c3ccc(NS(=O)(=O)c4ccccc4F)cc3)nn12,x,1%,21µM*,-5%,x,-6%
COC(=O)c1sc(N2C(=O)c3oc4ccc(C)cc4c(=O)c3C2c2ccc(OC)cc2)nc1C (stereo unspecified),x,4%,x,x,-5%,x
O=C(Nc1nc(=O)n(C(=O)C2CC2)s1)c1ccccc1,0%,u,-3%,1%,0%,-5%
Cc1cccc(CC(=O)Nc2ccc3nc(N4CCC(C)CC4)cc(C)c3c2)c1,x,3%,x,x,-26%,x
CCCCc1ccc(-n2nc3ccc(NC(=O)c4cc5ccccc5o4)cc3n2)cc1,x,1%,x,x,-9%,x
O=C(CSc1nnc(NC2CCCCC2)s1)Nc1ccc2c(c1)C(=O)c1ccccc1C2=O,0%,u,6%,2.8µM*,11µM*,3.5µM*
CC(C)OCCCNC(=O)C(=O)Nc1ccc2nc3n(c(=O)c2c1)CCCCC3,x,5%,x,x,6%,x
Cc1cc(NC(=O)/C=C/c2ccccc2)no1,-5%,12µM*,u,2.8µM*,u,u
Cc1ccc(S(=O)(=O)N2CCc3cc(C(=O)Nc4c(F)cccc4F)ccc32)cc1,x,-3%,x,x,-2%,x
c1ccc(C2Nc3cccc4cccc(c34)N2)cc1,x,15µM*,-3%,22%,x,u
Cc1cc(-c2csc(N)n2)c(C)n1Cc1ccco1,-4%,u,-2%,0%,u,0%
Cc1ccc(/C=C/C(=O)N2CCCC(C)C2)cc1 (stereo unspecified),-4%,3µM*,9.2µM*,2.2µM*,1.1µM*,1.3µM*
COc1ccc2c(c1)c1c(c(=O)n(Cc3ccccc3)c(=O)n1CC(=O)NCc1ccccc1Cl)n2C,x,1%,x,x,22%,x
Cc1cccc(NC(=O)Nc2ccncc2)c1,-4%,17µM*,7%,17%,u,12%
O=C(N/N=C/c1cc(Cl)c(O)c(Cl)c1)c1cc2c(ccc3ccccc32)o1,x,2.1µM*,-6%,12%,x,10%
CC(/C=N/NC(=O)c1ccncc1)=C\c1ccccc1,-5%,7.6µM*,6%,-2%,-7%,19%
COc1ccc(NC(=S)Nc2ccc(OC(F)F)cc2)cn1,-2%,-7%,0%,1%,3%,1%
Cc1cc(C)cc(-n2ccnc2SCC(=O)Nc2cccc3ccccc23)c1,x,-15%,x,x,x,x
Cc1onc(C(=O)Nc2sc3c(c2C#N)CCCC3)c1[N+](=O)[O-],0%,13µM*,7%,u,x,3%
CC(C)C(C(=O)NC1=NCCS1)c1ccc(Cl)cc1 (stereo unspecified),3%,-2%,-11%,-10%,-20%,-14%
SMILES,KinaseGlo FLuc,FLuc counter,ELG1 genotox,Rab9 prom act,SMN2 splice enh,NPC1 promoter act
Cc1cc(C(=O)CSc2ccc(F)cc2)cc(C)c1OC(=S)N(C)C,-1%,0.67µM*,1µM*,u,-51%,u
C=CCCC(=O)Nc1nc(C)c(-c2csc(Nc3ccc(Cl)cc3Cl)n2)s1,-1%,27µM*,-5%,-7%,-18%,1%
COc1ccccc1Cc1nc2ccccc2nc1SCC(=O)N1CCC(C)CC1,x,-11%,x,x,x,x
Clc1ccccc1OCCn1cnc2ccccc21,-3%,17µM*,u,u,-19%,27%
Cc1ccc(/C=C/C(=O)Nc2ccc([N+](=O)[O-])cc2)o1,x,-27%,-2%,u,x,23%
Cc1cccc(-n2c(C)cc(/C=N/NC(=O)c3ccc(CN4CCOCC4)cc3)c2C)c1,-1%,u,u,-8%,-30%,-1%
